This is an account of results in the supplement of paper PMC4022240.

± gives the standard deviation.

What all share (assay): peptide microarray binding signal (635 nm), min-max normalized on array (fraction of array maximum); higher = stronger binding
Details in all cases: peptide region: H3 112-124

For experiment [1], the target named is T1, HaloTag-ATRX ADD domain (163-292).
T1 chain: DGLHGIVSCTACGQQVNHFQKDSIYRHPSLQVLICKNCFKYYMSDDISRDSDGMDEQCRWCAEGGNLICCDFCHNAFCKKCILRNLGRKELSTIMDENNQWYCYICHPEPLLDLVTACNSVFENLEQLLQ
The procedure, abridged: (§1)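 Within each library, mean intensities of triplicate spots were min-max scaled to give the binding signal. The spots were histone 13-mer peptide–cellulose conjugates on nitrocellulose with a Cy3 tracer, blocked overnight at 4°C. They were then probed for 1 h at 4°C using biotin-labelled HaloTag reader fusions (10 nM to 1 μM) with streptavidin-Alexa Fluor 647 or rabbit histone antibodies (1:10,000 to 1:2,000) with anti-rabbit Alexa 647, and scanned at 635 nm for signal and 532 nm for misprints on an Axon GenePix 4000B.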

In experiment [2] the target is HaloTag-ING2 PHD (mouse Ing2 200-280). The procedure, abridged:
as §1

Experiment [3] deals with anti-H3K4me3 antibody ab8580. The essentials: as §1
Experiment [4] addresses anti-H3K9me3 antibody ab8898. The procedure, abridged:
as §1

Where [5] appears, read: peptide modifications: H3K115ac H3R116me2s, binder concentration: 1:2,000 dilution.
Where [6] appears, read: peptide modifications: H3K115ac H3R116me2s, binder concentration: 1:10,000 dilution.
Where [7] appears, read: peptide modifications: H3K115me1 H3K122me2, binder concentration: 1:2,000 dilution.
Setting [8] is: peptide modifications: H3K115me1 H3K122me2, binder concentration: 1:10,000 dilution.
Setting [9] is: peptide modifications: H3K115ac, binder concentration: 1:2,000 dilution.
The mark [10] stands for this setting: peptide modifications: H3K115ac, binder concentration: 1:10,000 dilution.
The mark [11] stands for this setting: peptide modifications: H3K115me1 H3K122me1, binder concentration: 1:2,000 dilution.
[12] abbreviates: peptide modifications: H3K115me1 H3K122me1, binder concentration: 1:10,000 dilution.
Setting [13] is: peptide modifications: H3K115me1 H3R116me1, binder concentration: 1:2,000 dilution.
Setting [14] is: peptide modifications: H3K115me1 H3R116me1, binder concentration: 1:10,000 dilution.
Setting [15] is: peptide modifications: H3K115me1 H3K122me3, binder concentration: 1:2,000 dilution.
Where [16] appears, read: peptide modifications: H3K115me1 H3K122me3, binder concentration: 1:10,000 dilution.
The mark [17] stands for this setting: peptide modifications: H3K115ac H3R116me2a, binder concentration: 1:2,000 dilution.
The mark [18] stands for this setting: peptide modifications: H3K115ac H3R116me2a, binder concentration: 1:10,000 dilution.
[19] abbreviates: peptide modifications: H3K115me1 H3R116cit, binder concentration: 1:2,000 dilution.
Setting [20] is: peptide modifications: H3K115me1 H3R116cit, binder concentration: 1:10,000 dilution.
Setting [21] is: peptide modifications: H3K115me1, binder concentration: 1:2,000 dilution.
Where [22] appears, read: peptide modifications: H3K115me1, binder concentration: 1:10,000 dilution.
The mark [23] stands for this setting: peptide modifications: H3K115me1 H3K122ac, binder concentration: 1:2,000 dilution.
The mark [24] stands for this setting: peptide modifications: H3K115me1 H3K122ac, binder concentration: 1:10,000 dilution.

B1: H3 112-124 I H A Kac Rme2s V T I M P K D I (peptide)
chain: IHAKRVTIMPKDI
Regarding B1, the “peptide microarray binding signal” value is 0.005956 ± 4.1e-05 in experiment [1] (peptide modifications: H3K115ac H3R116me2s, binder concentration: 50 nM); 0.0125 ± 0.0017 in experiment [1] (peptide modifications: H3K115ac H3R116me2s, binder concentration: 500 nM); 0.0167 ± 0.0042 in experiment [2] (peptide modifications: H3K115ac H3R116me2s, binder concentration: 10 nM); 0.0203 ± 0.0028 in experiment [2] (peptide modifications: H3K115ac H3R116me2s, binder concentration: 100 nM); 0.00436 ± 0.00063 in experiment [3] (setting [5]); 0.00576 ± 0.00047 in experiment [3] (setting [6]). Further, the results for the “peptide microarray binding signal” value in experiment [4] (setting [5]) and in experiment [4] (setting [6]) were 0.00375 ± 0.00054 and 0.00398 ± 0.00024, respectively.

B2: H3 112-124 I H A Kme R V T I M P Kme2 D I (peptide)
chain: IHAKRVTIMPKDI
B2: the “peptide microarray binding signal” value in experiment [1] (peptide modifications: H3K115me1 H3K122me2, binder concentration: 50 nM) is 0.00423 ± 4.3e-05; in experiment [1] (peptide modifications: H3K115me1 H3K122me2, binder concentration: 500 nM), 0.00881 ± 0.00019; in experiment [2] (peptide modifications: H3K115me1 H3K122me2, binder concentration: 10 nM), 0.0148 ± 0.0012; in experiment [2] (peptide modifications: H3K115me1 H3K122me2, binder concentration: 100 nM) it was 0.0263 ± 0.0033; in experiment [3] (setting [7]), 0.0016 ± 6.6e-05; in experiment [3] (setting [8]) it was 0.001826 ± 1.7e-05. Further, the “peptide microarray binding signal” value in experiment [4] (setting [7]) came to 0.00125 ± 6.5e-05; in experiment [4] (setting [8]) it was 0.00133 ± 2.3e-05.

B3: H3 112-124 I H A Kac R V T I M P K D I (peptide)
chain: IHAKRVTIMPKDI
As for B3, the “peptide microarray binding signal” value was 0.0131 ± 0.00019 in experiment [1] (peptide modifications: H3K115ac, binder concentration: 50 nM); 0.0422 ± 0.0053 in experiment [1] (peptide modifications: H3K115ac, binder concentration: 500 nM); 0.0158 ± 0.0028 in experiment [2] (peptide modifications: H3K115ac, binder concentration: 10 nM); 0.0152 ± 0.00051 in experiment [2] (peptide modifications: H3K115ac, binder concentration: 100 nM); 0.00323 ± 0.00038 in experiment [3] (setting [9]); 0.00228 ± 0.00013 in experiment [3] (setting [10]). Also, the figures for the “peptide microarray binding signal” value in experiment [4] (setting [9]) and in experiment [4] (setting [10]) were 0.00832 ± 0.00014 and 0.00329 ± 0.00029, respectively.

B4: H3 112-124 I H A Kme R V T I M P Kme D I (peptide)
chain: IHAKRVTIMPKDI
Consider B4, for which the “peptide microarray binding signal” value is 0.00511 ± 9.8e-05 in experiment [1] (peptide modifications: H3K115me1 H3K122me1, binder concentration: 50 nM); 0.0109 ± 9.7e-05 in experiment [1] (peptide modifications: H3K115me1 H3K122me1, binder concentration: 500 nM); 0.0179 ± 0.0021 in experiment [2] (peptide modifications: H3K115me1 H3K122me1, binder concentration: 10 nM); 0.0298 ± 0.0035 in experiment [2] (peptide modifications: H3K115me1 H3K122me1, binder concentration: 100 nM); 0.00187 ± 0.00022 in experiment [3] (setting [11]); 0.00234 ± 0.00015 in experiment [3] (setting [12]). For the same molecule, the results for the “peptide microarray binding signal” value in experiment [4] (setting [11]) and in experiment [4] (setting [12]) were 0.00121 ± 5.5e-05 and 0.00115, respectively.

B5: H3 112-124 I H A Kme Rme V T I M P K D I (peptide)
chain: IHAKRVTIMPKDI
As for B5, the “peptide microarray binding signal” value in experiment [1] (peptide modifications: H3K115me1 H3R116me1, binder concentration: 50 nM) was 0.0108 ± 0.00023; in experiment [1] (peptide modifications: H3K115me1 H3R116me1, binder concentration: 500 nM), 0.0356 ± 0.0019; in experiment [2] (peptide modifications: H3K115me1 H3R116me1, binder concentration: 10 nM), 0.0466 ± 0.0022; in experiment [2] (peptide modifications: H3K115me1 H3R116me1, binder concentration: 100 nM) it was 0.0304 ± 0.0046; in experiment [3] (setting [13]) it was 0.00891 ± 0.0021; in experiment [3] (setting [14]), 0.00593 ± 0.0011. The “peptide microarray binding signal” value in experiment [4] (setting [13]) came out at 0.00746 ± 0.0012; in experiment [4] (setting [14]) it was 0.00646 ± 0.00037.

B6: H3 112-124 I H A Kme R V T I M P Kme3 D I (peptide)
chain: IHAKRVTIMPKDI
For B6, the “peptide microarray binding signal” value in experiment [1] (peptide modifications: H3K115me1 H3K122me3, binder concentration: 50 nM) stood at 0.00583 ± 0.00011; in experiment [1] (peptide modifications: H3K115me1 H3K122me3, binder concentration: 500 nM), 0.0149 ± 0.00053; in experiment [2] (peptide modifications: H3K115me1 H3K122me3, binder concentration: 10 nM), 0.0251 ± 0.0019; in experiment [2] (peptide modifications: H3K115me1 H3K122me3, binder concentration: 100 nM) it was 0.0482 ± 0.004; in experiment [3] (setting [15]), 0.00627 ± 0.0014; in experiment [3] (setting [16]), 0.00548 ± 0.00038. For the same molecule, the “peptide microarray binding signal” value in experiment [4] (setting [15]) is 0.0268 ± 0.0058; in experiment [4] (setting [16]), 0.0121 ± 0.00038.

B7: H3 112-124 I H A Kac Rme2a V T I M P K D I (peptide)
chain: IHAKRVTIMPKDI
As to B7, the “peptide microarray binding signal” value in experiment [1] (peptide modifications: H3K115ac H3R116me2a, binder concentration: 50 nM) stood at 0.00787 ± 0.00018; in experiment [1] (peptide modifications: H3K115ac H3R116me2a, binder concentration: 500 nM), 0.0159 ± 0.00051; in experiment [2] (peptide modifications: H3K115ac H3R116me2a, binder concentration: 10 nM) it was 0.0239 ± 0.00027; in experiment [2] (peptide modifications: H3K115ac H3R116me2a, binder concentration: 100 nM) it was 0.0365 ± 0.0046; in experiment [3] (setting [17]), 0.00423 ± 0.00017; in experiment [3] (setting [18]), 0.00394 ± 0.00014. Further, the results for the “peptide microarray binding signal” value in experiment [4] (setting [17]) and in experiment [4] (setting [18]) were 0.00278 ± 0.00019 and 0.00306 ± 0.0002, respectively.

B8: H3 112-124 I H A Kme Rcit V T I M P K D I (peptide)
chain: IHAKRVTIMPKDI
For the molecule B8, the “peptide microarray binding signal” value in experiment [1] (peptide modifications: H3K115me1 H3R116cit, binder concentration: 50 nM) stood at 0.00947 ± 0.0002; in experiment [1] (peptide modifications: H3K115me1 H3R116cit, binder concentration: 500 nM), 0.0238 ± 0.00041; in experiment [2] (peptide modifications: H3K115me1 H3R116cit, binder concentration: 10 nM) it was 0.0192 ± 0.00041; in experiment [2] (peptide modifications: H3K115me1 H3R116cit, binder concentration: 100 nM) it was 0.037 ± 0.0012; in experiment [3] (setting [19]), 0.00225 ± 5.2e-05; in experiment [3] (setting [20]), 0.00434 ± 0.00036. Further, the “peptide microarray binding signal” value was found to be 0.00249 ± 6.3e-05 in experiment [4] (setting [19]) and 0.00248 ± 5.9e-05 in experiment [4] (setting [20]).

B9: H3 112-124 I H A Kme R V T I M P K D I (peptide)
chain: IHAKRVTIMPKDI
B9: the “peptide microarray binding signal” value is 0.00774 ± 0.00015 in experiment [1] (peptide modifications: H3K115me1, binder concentration: 50 nM); 0.0198 ± 0.0023 in experiment [1] (peptide modifications: H3K115me1, binder concentration: 500 nM); 0.00668 ± 0.00016 in experiment [2] (peptide modifications: H3K115me1, binder concentration: 10 nM); 0.0314 ± 0.0099 in experiment [2] (peptide modifications: H3K115me1, binder concentration: 100 nM); 0.00168 ± 0.00023 in experiment [3] (setting [21]); 0.001997 ± 1.8e-05 in experiment [3] (setting [22]). The “peptide microarray binding signal” value in experiment [4] (setting [21]) was 0.0034 ± 0.00038; in experiment [4] (setting [22]) it was 0.00236 ± 0.00015.

B10: H3 112-124 I H A Kme R V T I M P Kac D I (peptide)
chain: IHAKRVTIMPKDI
As to B10, the “peptide microarray binding signal” value worked out at 0.00345 ± 6.5e-05 in experiment [1] (peptide modifications: H3K115me1 H3K122ac, binder concentration: 50 nM); 0.0061 ± 0.00013 in experiment [1] (peptide modifications: H3K115me1 H3K122ac, binder concentration: 500 nM); 0.00746 ± 0.00035 in experiment [2] (peptide modifications: H3K115me1 H3K122ac, binder concentration: 10 nM); 0.0111 ± 0.00029 in experiment [2] (peptide modifications: H3K115me1 H3K122ac, binder concentration: 100 nM); 0.00249 ± 0.0011 in experiment [3] (setting [23]); 0.001484 ± 1.4e-05 in experiment [3] (setting [24]). For the same molecule, the figures for the “peptide microarray binding signal” value in experiment [4] (setting [23]) and in experiment [4] (setting [24]) were 0.000997 ± 1.4e-05 and 0.00104 ± 2.8e-05, respectively.
